Assay [1] in a line: Quantitative High-Throughput drug screen in 47 multiple myeloma cell lines against the NCATS MIPE library collection: LP1_DSMZ cell viability assay (AID 1918982). Note: nearly all actives have a fitted effect of over 35% in size. In a few lines: (§1)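 Inhibition of viability over 48 h was scored by ATP content (CellTiter-Glo) in 500-cell wells. Zero and full viability were defined by media-only and DMSO-only wells.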
Assay [2] is described as follows: Quantitative High-Throughput drug screen in 47 multiple myeloma cell lines against the NCATS MIPE library collection: KMS28PE_JCRB cell viability assay (AID 1918983). Note: nearly all actives have a fitted effect of over 35% in size. A digest of the protocol: as §1
Assay [3] is described as follows: Quantitative High-Throughput drug screen in 47 multiple myeloma cell lines against the NCATS MIPE library collection: L363_DSMZ cell viability assay (AID 1918984). Note: nearly all actives have a fitted effect of over 40% in size. A digest of the protocol: as §1
Assay [4] is described as follows: Quantitative High-Throughput drug screen in 47 multiple myeloma cell lines against the NCATS MIPE library collection: KMS34_JCRB cell viability assay (AID 1918985). Note: nearly all actives have a fitted effect of over 40% in size. A digest of the protocol: as §1
Assay [5] can be described thus: Quantitative High-Throughput drug screen in 47 multiple myeloma cell lines against the NCATS MIPE library collection: OCIMY7_PLB cell viability assay (AID 1918987). Note: nearly all actives have a fitted effect of over 65% in size. The following applies: OCI-MY7 myeloma viability, CellTiter-Glo ATP, 48 h; viability (% of DMSO): at 45.8 µM (top of the series). In a few lines: as §1
In general terms: In ATP-based viability assays light output follows the ATP content of the culture.

The nature of assay [6]: Quantitative High-Throughput drug screen in 47 multiple myeloma cell lines against the NCATS MIPE library collection: OCIMY5_PLB cell viability assay (AID 1918988). Note: nearly all actives have a fitted effect of over 65% in size. In a few lines: as §1
The nature of assay [7]: Quantitative High-Throughput drug screen in 47 multiple myeloma cell lines against the NCATS MIPE library collection: OPM1_PLB cell viability assay (AID 1918989). Note: nearly all actives have a fitted effect of over 40% in size. A digest of the protocol:
as §1

A short description of assay [8]: Quantitative High-Throughput drug screen in 47 multiple myeloma cell lines against the NCATS MIPE library collection: SKMM1_PLB cell viability assay (AID 1919863). Note: nearly all actives have a fitted effect of over 35% in size. The following applies: SKMM1 myeloma viability, CellTiter-Glo ATP, 48 h; viability: hits give low values. A digest of the protocol: as §1
Assay [9] in a line: Quantitative High-Throughput drug screen in 47 multiple myeloma cell lines against the NCATS MIPE library collection: U266_ATCC cell viability assay (AID 1919864). Note: nearly all actives have a fitted effect of over 35% in size. In a few lines:
as §1

A short description of assay [10]: Quantitative High-Throughput drug screen in 47 multiple myeloma cell lines against the NCATS MIPE library collection: XG6_PLB cell viability assay (AID 1919865). Note: nearly all actives have a fitted effect of over 40% in size. A digest of the protocol:
as §1

Inconclusive results are not listed. Activity calls are given as the source filed them. Calls come from the whole dose curve; as a rule, active = well fitted cell-killing curve with a large enough effect; inconclusive = small, poorly fitted or top-dose-only effect, or effect the other way; inactive = no such curve, though single readings can be large or run the other way.
Potency is the fitted concentration of half-maximal effect.

As to `CO[C@@H]1[C@@H](O)[C@H](O)[C@@H](n2c3c(Cl)cccc3c3c4c(c5c6cccc(Cl)c6[nH]c5c32)C(=O)NC4=O)O[C@@H]1CO`, the Potency in [1] was 6620 nM (active); in assay [2], 1320 nM (active); in assay [3], 1050 nM (active); in assay [4], 1320 nM (active); in assay [5], 148 nM (active); in assay [6] it was 2090 nM (active). The Potency is 2090 nM (active) in [7], 2350 nM (active) in [8], 1480 nM (active) in assay [9] and 74.3 nM (active) in assay [10].
Take `CCCNC(=O)[C@H]1O[C@H]1C(=O)N[C@H](C(=O)N1CCC[C@@H]1C(=O)OC)C(C)CC` (stereo partly specified): the Potency was 14800 nM (active) in [1]; 7430 nM (active) in [2]; 8330 nM (active) in assay [3]; 4180 nM (active) in [4]; 3320 nM (active) in [5]; 2640 nM (active) in assay [6]. Also, the Potency is 18700 nM (active) in assay [7], 20900 nM (active) in assay [8] and 10500 nM (active) in [9].
In the case of `COc1cc(C)c(Sc2cnc(NC(=O)c3ccc(CNC(C)C(C)(C)C)cc3)s2)cc1C(=O)N1CCN(C(C)=O)CC1` (stereo unspecified), the Potency in assay [1] is 16600 nM (active); in assay [2] it was 9350 nM (active); in [3], 2960 nM (active); in assay [4], 14800 nM (active); in assay [5], 3320 nM (active); in assay [6], 16600 nM (active). Further, the Potency is 16600 nM (active) in [7], 20900 nM (active) in assay [8], 14800 nM (active) in assay [9] and 14800 nM (active) in assay [10].
Take `Cn1cnc(=N)c2[nH]cnc21`: the Potency was 166 nM (active) in assay [1]; 105 nM (active) in assay [2]; 132 nM (active) in assay [3]; 132 nM (active) in [4]; 66.2 nM (active) in assay [5]; 132 nM (active) in [6]. Moreover, the values for the Potency in assay [7], in assay [8] and in assay [10] were 66.2 nM (active), 209 nM (active) and 132 nM (active), respectively.
For the compound `NC(=NCCCCCCN=C(N)N=C(N)Nc1ccc(Cl)cc1)N=C(N)Nc1ccc(Cl)cc1`, the Potency is 11800 nM (active) in assay [1]; 16600 nM (active) in assay [2]; 8330 nM (active) in assay [3]; 11800 nM (active) in assay [4]; 2960 nM (active) in assay [5]; 8330 nM (active) in assay [6]. The figures for the Potency in assay [7], in assay [8] and in [10] were 2640 nM (active), 11800 nM (active) and 2350 nM (active), respectively.
For the compound `O=C(C=Cc1ccc(CN(CCO)CCc2c[nH]c3ccccc23)cc1)NO`, the Potency is 148 nM (active) in assay [1]; 132 nM (active) in [2]; 59 nM (active) in [3]; 105 nM (active) in assay [4]; 83.3 nM (active) in assay [5]; 66.2 nM (active) in assay [6]. Further, the Potency in [7] is 66.2 nM (active); in assay [9], 264 nM (active); in [10], 235 nM (active).
As to `Nc1nc(N)c2nc(-c3cccc(O)c3)c(-c3cccc(O)c3)nc2n1`, the Potency is 23500 nM (active) in assay [1]; 26400 nM (active) in [2]; 3720 nM (active) in assay [3]; 14800 nM (active) in assay [4]; 372 nM (active) in assay [5]; 18700 nM (active) in [6]. Besides, the results for the Potency in [7], in assay [9] and in assay [10] were 9350 nM (active), 18700 nM (active) and 3320 nM (active), respectively.
On to `C[C@H]1COc2c(N3CCN(C)CC3)c(F)cc3c(=O)c(C(=O)O)cn1c23`, for which the Potency result in [1], in assay [2], in [3], in assay [4], in [5] and in assay [6] was “inactive” in each case. The Potency entry in assay [7], in assay [9] and in [10] was “inactive” throughout.
Regarding `Cc1cnc(Nc2ccc(N3CCN(C)CC3)cc2)nc1Nc1cccc(S(=O)(=O)NC(C)(C)C)c1`, the Potency is 5260 nM (active) in [1]; 7430 nM (active) in [2]; 3720 nM (active) in assay [3]; 2350 nM (active) in [4]; 935 nM (active) in [5]; 1480 nM (active) in assay [6]. Moreover, the Potency in assay [7] is 935 nM (active); in [8], 3320 nM (active); in assay [9], 11800 nM (active); in assay [10], 662 nM (active).
On to `N#CNC(=NCCCCCCOc1ccc(Cl)cc1)Nc1ccncc1`, for which the Potency in [1] was 18.7 nM (active); in [2], 132 nM (active); in [3], 662 nM (active); in [4], 14.8 nM (active); in assay [6] it was 7.4 nM (active); in assay [7], 3 nM (active). In addition, the Potency in assay [10] is 18700 nM (active). Also, in assay [5], the Potency result was “inactive”.
On to `CCC(C=C[C@@H]1OC(=O)C=C[C@H]1C)=C[C@H](C)CC=CC(C)=C[C@@H](C)C(=O)[C@@H](C)[C@H](O)[C@@H](C)CC(C)=CC(=O)O`, for which the Potency in assay [1] is 27.7 nM (active); in assay [2], 24.7 nM (active); in assay [3] it was 7.8 nM (active); in [4], 22 nM (active); in [5], 39.2 nM (active); in assay [6], 9.8 nM (active). The Potency in [7] was 31.1 nM (active); in assay [8] it was 22 nM (active); in [9] it was 24.7 nM (active); in [10] it was 15.6 nM (active).
Turning to `CCc1cnn2c(NCc3ccc[n+]([O-])c3)cc(N3CCCC[C@@H]3CCO)nc12`, the Potency in assay [1] was 16.6 nM (active); in assay [2], 29.6 nM (active); in assay [3], 23.5 nM (active); in [4], 14.8 nM (active); in assay [5], 41.8 nM (active); in assay [6] it was 20.9 nM (active). Also, the Potency was 26.4 nM (active) in assay [7], 33.2 nM (active) in [8] and 37.2 nM (active) in assay [9].
In the case of `Cc1ncc(-c2ccnc(Nc3ccc(S(C)(=O)=O)cc3)n2)n1C(C)C`, the Potency in assay [1] is 3320 nM (active); in assay [2], 5260 nM (active); in assay [3] it was 1660 nM (active); in assay [4] it was 1870 nM (active); in assay [5], 833 nM (active); in [6] it was 3320 nM (active). For the same compound, the Potency in [7] was 2350 nM (active); in [8] it was 5260 nM (active); in assay [9], 3320 nM (active); in assay [10], 1870 nM (active).
With `Cn1cc(CNCC2CCN(c3ncc(C(=O)NO)cn3)CC2)c2ccccc21`, the Potency in [1] is 41.8 nM (active); in [2], 29.6 nM (active); in assay [3], 26.4 nM (active); in assay [4], 18.7 nM (active); in assay [5], 33.2 nM (active); in assay [6], 16.6 nM (active). The Potency in [7] is 11.8 nM (active); in assay [8], 59 nM (active); in [9] it was 37.2 nM (active); in assay [10] it was 83.3 nM (active).

For the origin of these results see PubChem BioAssay (NCATS).
